Source: PubChem (Sanford-Burnham Center for Chemical Genomics)
Rows were chosen to be rich in hits. Some 3.2% of all compounds tested hit in one or more screens of this group.
CRFBP-R2 agonist – CRF-BP/CRF-R2 complex agonism. HEK293 CRF-R2/CRF-BP, calcium dye fluorescence (FLIPR); percent of saturating CRF peptide response. activation, % at 13.2 µM. 350,000 compounds, 0.46% hits. AID 588473;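 active = activation of at least 50%, plus an integration ratio under a set limit after plate pattern correction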;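 also: plate controls were neutral control wells without compound for no effect and CRF at EC100 for full effect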
PfG6PD inh – PfG6PD (Plasmodium falciparum) enzyme inhibition; 350,000 compounds, 0.78% hits; inhibition, % at 20 µM; PfGluPho enzyme, NADPH resazurin-diaphorase fluorescence;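 active = inhibition reaching at least a set limit at 20 µM in the primary screen, cut at about 59% in these data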;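 also: 0% = DMSO wells with substrate and 100% = DMSO wells lacking glucose-6-phosphate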
FAS-TE inh – blocks the thioesterase domain of human fatty acid synthase. P49327. recombinant FAS-TE, OMFH fluorogenic substrate, fluorescence endpoint. inhibition, % at 15 µM. 360,000 compounds, 0.67% hits. AID 602261;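 active = compounds whose normalised, plate-corrected inhibition of enzyme fluorescence in the single-dose primary screen is 50% or more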;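 also: 0% = DMSO with enzyme and 100% = substrate without enzyme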
aDG glyco act – alpha-DG glycosylation activation | 360,000 compounds, 0.22% hits | AID 624168 | activation, % at 10 µM | Pro5-aDG cells, alpha-DG glycosylation AlphaScreen (IIH6); 0% Pro5, 100% B10-LARGE cell signal;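 active = activation of at least 8% versus controls, or a plate z-score of at least 8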;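 also: Pro5 are CHO cells carrying HIG-tagged alpha-DG that lacks glycosylation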
H9c2 protect – modulators protecting cardiomyocytes from myocardial damage | H9c2 cardiomyocytes, H2O2 injury protection, ATPLite, 2 h | protection from H2O2 cell death, % at 20 µM | 360,000 compounds, 0.63% hits | AID 588492;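 active = compounds giving at least 50% protection of heart cells from peroxide-induced death in the single-dose screen, raw or plate-pattern-corrected value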;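 also: 0% = DMSO wells with peroxide and 100% = DMSO wells without peroxide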
CRFBP-R2 block – antagonists of CRF-binding protein/CRF-R2 receptor complex; AID 588475; 350,000 compounds, 0.59% hits; inhibition, % at 11.8 µM; HEK293 CRF-R2/CRF-BP, CRF-induced calcium fluorescence;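 active = inhibition of the ligand-induced calcium signal above about 50% at the single tested concentration, limit read from the data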
Active calls of the source: *.

What do the screens show for `O=c1oc(CCO)cc2ccc(Br)cc12`?
CRFBP-R2 agonist: 0; PfG6PD inh: -6; FAS-TE inh: -7; aDG glyco act: 0; H9c2 protect: 10; CRFBP-R2 block: 66*

Results for COc1ccc(/C=C2\CCC(C3CCCC3)C2=O)cc1OC (stereo unspecified) ?
CRFBP-R2 agonist: 1; PfG6PD inh: 14; FAS-TE inh: 12; aDG glyco act: 0; H9c2 protect: -7; CRFBP-R2 block: 53*

How did CCc1nc2c(OCc3ccc(Cl)cc3)cccn2c1N(C)C(=O)c1ccco1 do in these assays?
FAS-TE inh: 0; aDG glyco act: 0; H9c2 protect: -1

Results for CCOC(=O)c1ccc(N=C2SC(C(=O)NC)CC(=O)N2Cc2ccc(F)cc2)cc1 (stereo unspecified) ?
CRFBP-R2 agonist: -1; PfG6PD inh: 5; FAS-TE inh: 6; aDG glyco act: 0; H9c2 protect: 1; CRFBP-R2 block: 3

What do the screens show for `CN(C(=O)COC(=O)C(Cc1ccccc1)NC(=O)c1ccccc1)c1ccccc1` (stereo unspecified)?
CRFBP-R2 agonist: 1; PfG6PD inh: -15; FAS-TE inh: 2; aDG glyco act: 0; H9c2 protect: 9; CRFBP-R2 block: 17

Results for Cc1ccc(O)c(CNCCNCc2cc(C)ccc2O)c1 ?
CRFBP-R2 agonist: 1; PfG6PD inh: -25; FAS-TE inh: -12; aDG glyco act: 1; H9c2 protect: 65*; CRFBP-R2 block: -4

Results for COCCn1cnc2c(c1=O)c1nc3ccccc3nc1n2/N=C/c1ccc(OC)c(OC)c1 ?
CRFBP-R2 agonist: -1; PfG6PD inh: 9; FAS-TE inh: 0; aDG glyco act: 0; H9c2 protect: 51*; CRFBP-R2 block: 11

Results for O=C(NCCCNC(=O)c1cnccn1)c1ccc(Br)cc1 ?
CRFBP-R2 agonist: -1; PfG6PD inh: -5; FAS-TE inh: -1; aDG glyco act: 1; H9c2 protect: 3; CRFBP-R2 block: 14

How did COc1ccc(S(=O)(=O)Nc2c(C)n(C)n(-c3ccccc3)c2=O)cc1C(=O)O do in these assays?
CRFBP-R2 agonist: 2; PfG6PD inh: -8; FAS-TE inh: -6; aDG glyco act: 0; H9c2 protect: 2; CRFBP-R2 block: 51*

Results for Cc1ccc(S(=O)(=O)N2CCOCC2)cc1NC(=O)COc1ccc(C(=O)c2ccccc2)cc1 ?
CRFBP-R2 agonist: 1; PfG6PD inh: 4; FAS-TE inh: 15; aDG glyco act: 0; H9c2 protect: 6; CRFBP-R2 block: -2

What do the screens show for `COc1ccc(C(=O)c2coc(-c3ccccc3C(=O)O)c2C(=O)O)cc1`?
CRFBP-R2 agonist: 0; PfG6PD inh: -14; FAS-TE inh: -6; aDG glyco act: 0; H9c2 protect: 2; CRFBP-R2 block: -11

Results for COc1ccc(C(=O)Nc2ccc3nc4n(c(=O)c3c2)CCCCC4)cc1OC ?
CRFBP-R2 agonist: 0; PfG6PD inh: 11; FAS-TE inh: -16; aDG glyco act: 0; H9c2 protect: 6; CRFBP-R2 block: 62*

How did O=C(COC(=O)CCC(=O)c1cccs1)NC1CCCCC1 do in these assays?
CRFBP-R2 agonist: 0; PfG6PD inh: -5; FAS-TE inh: -3; aDG glyco act: 0; H9c2 protect: 1; CRFBP-R2 block: -10

Results for O=C(Cc1cc2ccccc2o1)NCc1ccc(F)cc1 ?
CRFBP-R2 agonist: -5; PfG6PD inh: -14; FAS-TE inh: 2; aDG glyco act: 0; H9c2 protect: -3; CRFBP-R2 block: 5

What do the screens show for `C=CC[C@@H](CC(=O)N[C@H](CO)Cc1ccccc1)C(=O)N[C@@H](COC(=O)[C@@H](CC=C)CC(=O)OC(C)(C)C)Cc1ccccc1`?
CRFBP-R2 agonist: 0; PfG6PD inh: 13; FAS-TE inh: 0; aDG glyco act: 0; H9c2 protect: 63*; CRFBP-R2 block: -18

What do the screens show for `COc1ccc(-c2ccc(NS(=O)(=O)c3cc([N+](=O)[O-])c(C)c([N+](=O)[O-])c3)cc2)nn1`?
CRFBP-R2 agonist: -1; PfG6PD inh: -22; FAS-TE inh: 59*; aDG glyco act: 0; H9c2 protect: -1; CRFBP-R2 block: 16
